# Results from the supplement of paper PMC10681739.
# Tests used:
# [1] = biological target: T1, ETS1 (UniProt P14921); assay: ETS1 binding intensity (PBM fluorescence), ETS1 alone (arbitrary fluorescence units); higher = stronger binding; settings: ETS1 concentration 1 nM; RUNX1 concentration 0 nM
# T1 sequence: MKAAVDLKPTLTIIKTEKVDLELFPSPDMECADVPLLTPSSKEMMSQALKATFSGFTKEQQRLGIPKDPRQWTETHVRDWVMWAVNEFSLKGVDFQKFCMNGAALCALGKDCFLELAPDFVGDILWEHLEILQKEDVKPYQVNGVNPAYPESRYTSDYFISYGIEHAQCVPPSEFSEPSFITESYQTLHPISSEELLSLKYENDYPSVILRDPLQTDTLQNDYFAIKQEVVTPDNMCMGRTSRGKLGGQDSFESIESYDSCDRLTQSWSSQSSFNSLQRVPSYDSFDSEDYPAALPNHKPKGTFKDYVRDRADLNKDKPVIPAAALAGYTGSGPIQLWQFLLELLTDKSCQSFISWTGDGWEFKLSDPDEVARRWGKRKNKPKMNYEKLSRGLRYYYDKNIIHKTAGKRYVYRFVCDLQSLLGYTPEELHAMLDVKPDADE
# [2] = biological target: RUNX1 (UniProt Q01196); assay: RUNX1 binding intensity (PBM fluorescence), RUNX1 alone (arbitrary fluorescence units); higher = stronger binding; settings: RUNX1 concentration 2 nM; ETS1 concentration 0 nM
# Protocol: (§1)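 Cooperative gcPBM on 36-bp genomic probes with neighbouring ETS1 and RUNX1 sites. Recombinant human RUNX1 (2 nM) was incubated alone or with ETS1 (25 nM) and detected with anti-RUNX1 antibody plus Alexa488 secondary. Values are medians over 4 replicate spots; the RUNX1+ETS1 data were normalised to the RUNX1-only data. The probes sit in constant array flanks that are not printed.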
# [3] = biological target: T1, ETS1; assay: ETS1 binding intensity (PBM fluorescence) in presence of RUNX1, normalised to ETS1-only experiment (arbitrary fluorescence units); higher = stronger binding; settings: ETS1 concentration 1 nM; RUNX1 concentration 25 nM
# [4] = biological target: RUNX1 (UniProt Q01196); assay: RUNX1 binding intensity (PBM fluorescence) in presence of ETS1, normalised to RUNX1-only experiment (arbitrary fluorescence units); higher = stronger binding; settings: RUNX1 concentration 2 nM; ETS1 concentration 25 nM
# Protocol: as §1
# 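Throughout, for RUNX1 binding intensity (PBM fluorescence) in presence of ETS1, normalised to RUNX1-only experiment: Full-length recombinant human ETS1 or RUNX1 bound to double-stranded 36-bp genomic probes on microarrays, detected by protein-specific primary antibody and Alexa488 secondary, spot fluorescence as median of four replicate spots.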
# 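Throughout, for RUNX1 binding intensity (PBM fluorescence), RUNX1 alone: Full-length recombinant human RUNX1 bound to double-stranded 36-bp genomic probes on a high-density microarray, scored as Alexa488 fluorescence per spot via anti-RUNX1 antibody, median of four replicate spots.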
# Sequence of RUNX1 (Q01196 whole entry): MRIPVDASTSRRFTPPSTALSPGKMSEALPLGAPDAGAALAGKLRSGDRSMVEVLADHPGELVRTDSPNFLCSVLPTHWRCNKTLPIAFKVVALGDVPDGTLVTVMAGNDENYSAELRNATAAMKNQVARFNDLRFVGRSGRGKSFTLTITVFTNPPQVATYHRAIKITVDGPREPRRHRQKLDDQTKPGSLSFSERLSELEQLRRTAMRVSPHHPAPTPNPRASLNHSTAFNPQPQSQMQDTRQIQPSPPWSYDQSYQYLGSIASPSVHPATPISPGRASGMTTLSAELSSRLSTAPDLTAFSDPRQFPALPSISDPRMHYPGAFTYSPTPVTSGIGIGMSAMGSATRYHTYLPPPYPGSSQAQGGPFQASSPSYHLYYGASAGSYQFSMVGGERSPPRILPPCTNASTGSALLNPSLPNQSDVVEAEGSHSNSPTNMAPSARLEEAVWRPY
Sequence,ETS1 binding intensity [1],RUNX1 binding intensity [2],ETS1 binding intensity [3],RUNX1 binding intensity [4]
CCTCTGTTCTTCACAGGAAGCCACAGGCCTCCCCTG,2840,958,3160,1050
AAACATCATAGGAAGTGGATTTTGTGGTGAGAGACA,1160,870,3880,1130
AGACCCGGAAGAACTTGTCCCAGTGTTGACCACACC,505,870,1100,938
TGGGGAGCAGGAAGCTGGGGGCGGTTGTGGAGGGAC,1130,723,1600,867
GCAGCTGCAAACAGGAAACCACAGCAGCGTAGCGGA,2910,962,8470,1710
GGGCAGGCCGGATGTGGGAGACCACAAAGCCCAAGG,5360,820,27500,9010
ACTCGGGAATGTCCGGTCGTGGTAAGCAGGGTGGCA,516,803,529,1680
TGGTGGCTATTTCCTCTCCCGCTGTGGTCCCTGGAG,563,728,535,1470
CCCAGGGCAGGAAGGGCCAAACCGCTACTGCCACTG,882,744,2080,908
TTTTCTTTCCTAGGAAGTGGTTGCTGGGTTCTGAGG,785,831,721,872
TTCTTCCCCCTTCCGGTCGCTGAGTGGTTGAGGCCG,4140,898,3610,2500
GAAAGACAGGATGTGGGATAGATCTCAACCACCTTT,2590,817,4970,4740
TATTCTTCCTGTACTTAAGCTTGCTGGTGTGGTTTC,397,868,492,1560
AACAGTACTTCCGGGGCAAGTGAGCGCCCACAAGGC,934,806,1300,1970
GTGGTCTCTGCCACTTCCTGTGGTGTAAACAGTCTC,2680,843,3730,2890
GGTTTCCGGGTGAAAAAAAAAAAAAAAACCACGCCA,461,906,529,1740
CAAGGGAACATCCTTAAACAGCTTGTGGTATTGCTG,735,878,1060,1060
AACACCTCACACTTCCTGCCCACAAGATAAGAGCCT,895,1660,1910,3120
GCTGCCGGAAAAGGCGCCGAGGTAACCGCCTCACTT,479,903,496,1020
ATGGAAAGGAAGTCGGTGGGAAACCGCCTCAGCGGT,797,740,1020,1200
AGGAGTGTCACTTCCTCTTTCCTCACCACAGCCTCC,1100,1040,1440,1890
GCCCCAGCCCCCGGATGTGGTGACAGAATCGATACT,3220,811,6050,4060
GATACAGTGCTCAGGAAACCACATGAAACCAGAGTA,451,924,948,972
CGTACGCGCACTTCCGGTCTTTGTGGCTTGCAGCTC,18000,853,34400,2610
CCTCAATTTCCTGGCCAGAGAAACCACTGCCTCTCA,546,1030,526,1810
